In the library only some 12% were active in any assay of this set; here they are far more common.
LASV entry inh: qHTS for Inhibitors of binding or entry into cells for Lassa Virus. Lassa virus pseudotype entry inhibition, cell reporter. Potency, µM (doses to about 37.9 µM), usual class: inhibitors. 1.2% of 300,000 active; calls by dose curve; tested in HEK293 cells; note: nearly all actives have a fitted effect of over 50% in size
Shiga toxin inh: A qHTS for Small Molecule Inhibitors of Shiga Toxin | Vero cells, Shiga toxin protein synthesis inhibition reporter | inhibition, % at 38.7 µM | 9.2% of 290,000 active | AID 2315, 2010; in the data active = inhibition mostly above about 28%, no sharp cut-off; inactive = mostly below about 43%
Cycloheximide cs: Cycloheximide Counterscreen for Small Molecule Inhibitors of Shiga Toxin; AID 2314, 2010; max response, %; 12% of 300,000 active; cell reporter, cycloheximide protein synthesis inhibition counterscreen; in the data active = max response mostly above about 13%, no sharp cut-off; inactive = mostly below about 14%; note: read at 38.3 µM for the half of the compounds with a filed dose
Marburg entry inh: qHTS for inhibitors of binding or entry into cells for Marburg Virus; Marburg virus pseudotyped entry inhibition, cell reporter; Potency, µM (titrated, usually from 37.8 µM), usual class: inhibitors; AID 540276, 2011; 1.8% of 300,000 active; calls by dose curve; tested in HEK293 cells
Hits are given with their value; – = inactive; ? = inconclusive; · = no result given; + = active, no number.

SMILES	LASV entry inh	Shiga toxin inh	Cycloheximide cs	Marburg entry inh
CCCCOc1ccc(-c2cnc3ccccc3n2)cc1	?	60	45	?
CCC(=O)Nc1cccc(NC(C)=O)c1	·	–	–	–
Cc1cc(C(=O)N/N=C/c2c(C)nn(-c3ccccc3)c2Cl)n[nH]1	–	49.0	17.8	?
Cc1ccc(C2N(C)C(=O)c3ccccc3N2C)cc1 (centres undefined)	?	–	–	–
COc1ccc(OCc2cccc(C(=O)Nc3cc(C)on3)c2)cc1	?	+	91.4	5.8µM
CN(C)/C=C1\N=C(c2cccnc2Oc2ccc(Cl)cc2)OC1=O	–	–	–	–
CSc1ccc(CN2CCC(n3nccc3NC(=O)CCCc3ccccc3)CC2)cc1	?	–	–	?
Cc1cccc(NC(=O)CSc2cc(C(=O)c3nccn3C)c3ccccc3n2)c1	?	–	–	–
O=C(COC(=O)c1cccnc1Cl)NCc1ccco1	–	–	–	–
COc1ccc(OCc2cccc(C(=O)NN)c2)cc1	?	139.9	124.2	4.11µM
NC(=O)c1nsc(C(=O)N(CC(=O)NC2CCCCC2)Cc2ccc(F)cc2)c1N	–	116	53	–
COc1ccc(C(=O)Nc2nc3ccccc3[nH]2)cc1S(=O)(=O)N1CCCC1	–	75	19	–
CCC(=O)N1c2ccc(S(=O)(=O)CCC(=O)Nc3ccc(Br)c(C)c3)cc2CC1C (centres undefined)	–	·	·	–
CC(=O)c1sc(NC(=O)COc2ccc(Cl)cc2C)nc1C	–	–	27.8	?
Cc1ccccc1C(=O)N/N=C/c1ccncc1	–	–	–	–
O=C(O)Cn1nc(N2CCN(c3ccccc3)CC2)ccc1=O	–	·	·	–
COc1ccc(-c2noc(CN3CCC(Cc4ccccc4)CC3)n2)cc1	–	–	–	–
Nc1ccccc1C(=O)NNC(=O)C(=O)/C=C(\O)c1ccccc1	?	53.4	32.6	–
C[C@@H]1C=CCCO[C@]12C(=O)N(Cc1ccc(F)cc1)c1cccc(Br)c12	·	·	·	–
Cc1ccc(NC(=O)C(C)N=C2NS(=O)(=O)c3ccccc32)cc1F (centres undefined)	–	63	29	–
OC(CN1CCN(C(c2ccccc2)c2ccccc2)CC1)c1ccc(Br)cc1 (centres undefined)	·	–	–	·
COc1cccc(NC(=O)c2ccc3nsnc3c2)c1	?	78	28	?
Cc1cc(Br)ccc1NC(=O)CCSc1ccccc1	–	48	16	–
CCOC(=O)c1sc(NC(=O)c2sccc2C)cc1C	?	70	63	?
c1cnc2ccc3ncccc3c2c1	·	–	–	–
SMILES	LASV entry inh	Shiga toxin inh	Cycloheximide cs	Marburg entry inh
C=C1[C@@H]2C[C@]3(C(CC2=O)[C@]24C5C[C@H]3[C@H]2N(CC)C[C@]5(C)CC[C@@H]4O)[C@@H]1O (some centres undefined)	·	–	–	·
CC(C)Oc1ccc(C(=O)NC2CCN(Cc3ccccc3)CC2)cc1	–	–	–	?
CC(C)=N/N=C(\N)SCc1ccccc1	?	–	19	–
C=CCOC(=O)C1=C(C)OC(N)=C(C#N)[C@H]1c1ccoc1	·	·	·	–
O=C(/C=C/c1ccccc1)CC(=O)c1ccccc1O	–	26.6	25.4	–
N#Cc1cc2ccccc2nc1SCc1ccccn1	–	147	59	?
CC1CCCN(c2ccc(C(=O)NCC3CCCO3)cn2)C1 (centres undefined)	?	–	25	–
COc1ccc(/C=N/NC(=O)c2ccccc2OC)cc1COc1ccc(C)cc1	–	–	–	?
CCOC(=O)N1CCN([N+]([O-])=NOc2cc(O/N=[N+](\[O-])N(CC)CC)c([N+](=O)[O-])cc2[N+](=O)[O-])CC1	·	–	–	·
c1ccc(CSC2=NCCS2)cc1	–	120.4	–	–
COc1ccc(C(=O)NNC(=O)c2snnc2C)cc1	–	42	–	–
CCCCCCN1C[C@H](O)[C@@H](n2cc(-c3ccc(F)cc3)nn2)C[C@H]1c1ccccc1	16µM	·	·	·
c1ccc(SCc2nc(-c3ccccn3)no2)cc1	–	39.5	58.4	?
COc1cc(NC(=O)c2ccc3nsnc3c2)cc(OC)c1OC	·	–	–	·
CCc1ccc(N/C(=N/c2nc(C)cc(C)n2)NC(C)=O)cc1	·	–	–	·
O=C(Nc1cc(-c2nc3ccccc3s2)ccc1Cl)c1cc2ccccc2o1	–	·	·	·
CCc1c(C(=O)NNC(=S)NC2CCCCC2)csc1C	–	–	–	–
COCc1cc(C)nc(SCC(=O)Nc2ccc(C)c(C)c2)c1C#N	?	98	44	–
Cc1cccc(OCCCC(=O)Nc2ccc(S(=O)(=O)Nc3nccs3)cc2)c1C	–	–	–	–
O=S(=O)(c1ccccc1)N1CCN(c2ccccc2)CC1	·	–	–	·
CCOc1ccc(NC(=S)N(Cc2ccc(N(C)C)cc2)Cc2ccco2)cc1	?	30	16	–
Cc1ccn2c(Nc3ccc4c(c3)OCO4)c(-c3ccccn3)nc2c1	?	39	77	?
COc1c(-c2ccc(O)cc2)oc2cc(O)cc(O)c2c1=O	·	–	–	·
Cc1cccc(-n2c(SCC(=O)c3ccccc3)nnc2-c2ccc(Br)cc2)c1	–	·	·	·
Cn1c(-c2ccc(Cl)cc2)cnc1NCc1cc2c(cc1[N+](=O)[O-])OCO2	?	–	–	?
FC(F)(F)c1ccc(-c2csc(-c3ccno3)n2)cc1	·	83.5	38.9	·
